Here are results for 10 molecules from article PMC5540273 (PLoS ONE, 2017).

Structures are written as SMILES. Some results are limits rather than exact numbers.
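Note: kd values determined as follow-up on hits from a single-replicate KINOMEscan panel screen.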

One may read the Kd as the constant that tells how readily two partners part at equilibrium. Low readings indicate higher affinity, high ones lower affinity. Consider `FC(F)(F)c1ccccc1-c1cc(-c2c[nH]nc2-c2ccccn2)ccn1` [GW679396], for which, in the test with CHEK1, the Kd is more than 10 µM.
Still for that read-out and setting: the same measure for `COC(=O)C(Cc1ccccc1)NC(=O)NC1CCN(c2ccnc(Nc3ccc(F)cc3)n2)C1` (centres unmarked) [GSK1379714]: more than 10 µM.
On to `Cc1ccc(NC(=O)Nc2ccc(Cl)c(C(F)(F)F)c2)cc1-c1ccc(C(=O)Nc2ccncc2)cc1` [GSK1398470], for which the Kd was more than 10 µM in the test on CDKL1 and 0.38 µM with CIT.
`CS(=O)(=O)CCNCc1nc(-c2ccc3ncnc(Nc4ccc5c(cnn5Cc5ccccc5)c4)c3c2)cs1.Cl.Cl` [GW569716] returned a dissociation constant (Kd) in the test on CDKL3 of more than 10 µM.
For `Cn1cnc2c(N)ncnc21` [SKF-97623], the Kd with CDKL1 was more than 10 µM.
In the test with CHEK1, `CS(=O)(=O)CCNCc1nc(-c2ccc3ncnc(Nc4ccc(OCc5ccccc5)c(Cl)c4)c3c2)cs1.Cl` [GW582764] returned a Kd of more than 10 µM.
Still for that read-out and setting: the same measure for `Cc1ccccc1-c1cc(-c2c[nH]nc2-c2ccccn2)ccn1` [GW680061]: more than 10 µM.
Consider `COc1ccc(Nc2nccc(N3CCC(NC(=O)C(C)c4ccc(Cl)cc4)C3)n2)cc1` (centres unmarked) [GSK1379735], for which the Kd with CDKL1 is more than 10 µM.
On to `O=C(Nc1n[nH]c2cc(-c3ccsc3)ccc12)C1CC1` [SB-732932], for which the affinity with CDKL2, expressed as Kd, was 0.1 µM.
Turning to `O=C(Nc1n[nH]c2nc(-c3cccs3)c(Br)cc12)C1CC1` [SB-735297], binding in the test with CDKL2 was characterised by a dissociation constant (Kd) of 0.14 µM.
